Common to all, as to assay: NCI-60 one-dose screen, 48 h (100 = growth as untreated, 0 = no growth, -100 = all killed)
Details in all cases: 10 µM unless noted

For assay [1], the system named is SR leukemia.
The test system of assay [2] is RPMI-8226 leukemia.
In assay [3] the test system is OVCAR-8 ovarian.
The subject of assay [4] is OVCAR-5 ovarian.
The test system of assay [5] is OVCAR-4 ovarian.
For assay [6], the system named is SK-OV-3 ovarian.
Assay [7] relates to IGROV1 ovarian.
Assay [8] has as its system HS 578T breast.
Assay [9] concerns NCI/ADR-RES ovarian.
In assay [10] the test system is T-47D breast.
Assay [11] deals with BT-549 breast.
Assay [12] relates to MDA-MB-435 melanoma.
Assay [13] relates to SW-620 colon.
Assay [14] relates to MCF7 breast.
In assay [15] the test system is HCT-116 colon.
For assay [16], the system named is HCC-2998 colon.
The subject of assay [17] is KM12 colon.

SMILES strings stand for the structures. The panel holds about 83,000 compounds, 20% with a hit somewhere; the sample as a whole holds those more often.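 Method: cells in 96-well plates; compound added at one concentration; 48 h incubation; percent growth measured; values under 10 scored active.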 Unmarked numbers belong to inactive results. Activity calls are given as the source filed them.

Take `Cc1ccccc1NC1CC(=O)N(c2ccc(Cl)cc2Cl)C1=O` (stereo not given): the growth in assay [1] is 102%; in assay [2], 102%; in [3] it was 103%; in assay [4], 107%; in assay [5] it was 97.5%; in assay [6] it was 108%. The growth is 101% in assay [7]; 99.6% in [8]; 99.9% in assay [9]; 105% in assay [10]; 123% in assay [11]; 101% in [12]. Besides, the growth in [13] is 96.2%; in assay [14], 94%; in assay [15], 108%; in assay [16], 109%; in [17], 105%.
Turning to `Nc1n[nH]c2cccc(C#Cc3cccc(NC(=O)c4cccc(OC(F)(F)F)c4)c3)c12`, the growth was 47% in [1]; 57.2% in assay [2]; 60.3% in [3]; 50.7% in [4]; 66.7% in [5]; 105% in assay [6]. Moreover, the growth in assay [7] was 19.9%; in assay [8] it was 1.43% (active); in assay [9], 57.1%; in assay [11], 85%; in assay [12], 41%; in assay [13], 57.1%. The growth was 58.8% in assay [14], 21.7% in [15], 38% in assay [16] and 58% in assay [17].
As to `CS(=O)(=O)c1ccc2c(c1)c1c(n2Cc2ccc(Cl)cc2)CCCC1`, the growth in assay [1] is 41.2%; in assay [2], 55.8%; in assay [3], 72.7%; in assay [4], 88.1%; in assay [5], 75.1%; in assay [6] it was 97.5%. Besides, the growth in [7] was 64%; in [8], 85.4%; in assay [9], 48.4%; in assay [10] it was 51.9%; in assay [11] it was 89%; in assay [12], 31.1%. The growth in assay [13] is 74.1%; in [14], 72.6%; in [15], 61.9%; in [16], 85.5%; in assay [17], 66.6%.
Turning to `CNC(=O)c1cc(Oc2ccc3nc(NC(=O)c4ccc(CN5CCN(C)CC5)c(C(F)(F)F)c4)sc3c2)ccn1`, the growth was -4.18% (active) in assay [1]; 19.6% in assay [2]; 73.8% in assay [3]; 80.7% in assay [4]; 52.4% in assay [5]; 87.1% in [6]. For the same compound, the growth in [7] was 80.1%; in [8], 52.9%; in assay [9], 78%; in assay [10], 38%; in [12], 53.9%; in assay [13], 11.4%. Besides, the growth in assay [14] was 28.9%; in assay [15] it was 31.7%; in [16] it was 70.5%; in [17] it was 46.8%.
For the compound `C/C(=C(/c1ccc(O)cc1)c1ccc(OCCN(C)C)cc1)c1ccc(Cl)cc1`, the growth in assay [1] is -3.2% (active); in [2], -8.72% (active); in [3], 62.1%; in assay [4], 66.6%; in assay [5], 66.9%; in [6], 83%. For the same compound, the growth was 58.1% in assay [7]; 46.8% in assay [8]; 61.8% in assay [9]; 30.9% in [10]; 73.7% in [11]; 28.1% in [12]. In addition, the growth was -32.9% (active) in assay [13], 15.7% in assay [14], 25.6% in assay [15] and 44.8% in [17].
For the compound `CC1CCN(S(=O)(=O)c2ncsc2-c2ccccc2)CC1`, the growth in [1] is 55.7%; in assay [2], 25.5%; in assay [3], 101%; in assay [4] it was 94.8%; in assay [5], 88.5%; in assay [6] it was 95%. For the same compound, the growth is 94.2% in [7]; 40.3% in assay [8]; 90% in [9]; 90.7% in [10]; 73.5% in assay [11]; 95.5% in assay [12]. The growth in [13] is 100%; in assay [14], 72.3%; in [15], 87.5%; in assay [17] it was 94.8%.
Take `CCN1CCN(c2cc(C(=O)Nc3nc4ccc(Oc5ccnc(C(=O)NC)c5)cc4s3)cc(C(F)(F)F)c2)CC1`: the growth was -3.58% (active) in [1]; 33% in assay [2]; 92.4% in [3]; 101% in assay [4]; 67.9% in assay [5]; 109% in assay [6]. Also, the growth in assay [7] is 95.8%; in [8], 93.1%; in assay [9], 99.6%; in assay [11], 149%; in assay [12] it was 68.6%; in assay [13] it was 77.5%. Further, the growth in assay [14] is 51.9%; in [15], 57.9%; in assay [16] it was 90.3%; in assay [17] it was 56.9%.
`COc1cc(/C=C/C(=O)c2ccc(N3CCN(C)CC3)cc2)ccc1F`: the growth in assay [1] was 28.3%; in assay [2] it was 28.4%; in assay [3], 88.9%; in assay [4], 81.6%; in assay [5], 75.9%; in assay [6], 99.3%. Further, the growth is 56.6% in assay [7]; 104% in assay [8]; 82.8% in assay [9]; 44.4% in assay [10]; 54.7% in [12]; 33% in assay [13]. In addition, the growth in assay [14] is 24.9%; in [15], 27.8%; in [16] it was 73%; in assay [17], 36.7%.
On to `Cc1cc(C(=O)Nc2ccc(SC#N)cc2)c(C)o1`, for which the growth is 5.44% (active) in [1]; 83.1% in assay [2]; 98.3% in [3]; 115% in [4]; 104% in assay [5]; 111% in assay [6]. Also, the growth in [7] is 88.9%; in assay [8], 112%; in [9] it was 100%; in assay [10], 84.1%; in [11], 75.4%; in assay [12], 103%. Moreover, the growth was 104% in [13]; 88.1% in [14]; 96.1% in assay [15]; 107% in assay [16]; 89% in [17].
`Cc1cn(-c2cc(NC(=O)c3cncc(C#Cc4cnc5ccc(O[C@H]6CCOC6)nn45)c3)cc(C(F)(F)F)c2)cn1`: the growth in assay [1] was 47.8%; in [2] it was 85.4%; in assay [3], 92.6%; in assay [4], 80.3%; in assay [5], 90.1%; in [6], 119%. Also, the growth in assay [7] is 65.3%; in assay [8], 73.7%; in [9], 101%; in assay [10], 98.2%; in assay [11], 181%; in assay [12] it was 76.5%. Also, the growth in [13] is 58.9%; in assay [14], 44.6%; in [15], 44.2%; in assay [17], 21.9%.
Regarding `Cn1cc2c(c1)-c1c(sc3nc(-c4ccc(NC(=O)Nc5cc(C(C)(C)C)on5)cc4)cn13)CC2`, the growth in assay [1] was 9.8% (active); in assay [2], -7.75% (active); in assay [3] it was 53.8%; in [4], 74.8%; in assay [5], 57.7%; in [6], 49.3%. The growth is 66.7% in [7]; -0.139% (active) in assay [8]; 52.8% in [9]; 30.2% in assay [10]; 71.3% in assay [11]; 51.9% in [12]. Further, the growth in [13] was 73%; in assay [14] it was 15.6%; in [15] it was 39%; in assay [16], 63.1%; in assay [17], 21.7%.
For the compound `C#C[C@]1(O)CC[C@H]2[C@@H]3CC=C4c5sc(Nc6ccncc6)nc5CC[C@]4(C)[C@H]3CC[C@@]21C`, the growth in assay [1] is 4.33% (active); in [2], -26.6% (active); in assay [3] it was 51.4%; in [4], 38.6%; in assay [5], 59.8%; in [6], -38.1% (active). The growth in [7] is 24.4%; in assay [8], -33.6% (active); in assay [9], 33.1%; in assay [11], 15.9%; in [12] it was -75.2% (active); in [13] it was -37.2% (active). The growth in assay [14] was -42.1% (active); in [15], 3.69% (active); in assay [16] it was 1.79% (active); in assay [17], -94.1% (active).
For the compound `O=C(NCCNc1cc(-c2cn(-c3ccccc3)nc2-c2cccc(O)c2)ccn1)Nc1ccc(Cl)c(C(F)(F)F)c1`, the growth in assay [1] is 65.5%; in assay [2], 17.5%; in [3], 74.1%; in assay [4], 59.9%; in assay [5], 73.5%; in [6], 94.6%. Further, the growth was 69% in [7]; 41.6% in assay [8]; 49.8% in assay [9]; 67.3% in assay [10]; 98% in [11]; 52.8% in assay [12]. Besides, the growth in assay [13] was 46.8%; in [14], 10.4%; in assay [15], 50.6%; in [16], -77.7% (active); in assay [17], 37.9%.
Regarding `CCCCSc1nnc(-c2ccc(-c3ccc(Cl)cc3)nc2C)o1`, the growth in assay [1] was 95.5%; in assay [2], 103%; in assay [3], 109%; in assay [4] it was 101%; in assay [5] it was 102%; in assay [6], 111%. For the same compound, the growth was 99.1% in assay [7]; 105% in assay [8]; 99.8% in [9]; 92.8% in assay [10]; 102% in assay [12]; 101% in assay [13]. In addition, the growth is 85.8% in [14], 98% in [15], 100% in [16] and 103% in [17].
Consider `O=C1Nc2ccc(Cl)cc2/C1=C/c1ccc(OCc2ccc(Br)cc2F)cc1`, for which the growth is 97.2% in [1]; 95.8% in assay [2]; 99.8% in [3]; 101% in [4]; 100% in [5]; 98% in assay [6]. Further, the growth in assay [7] is 104%; in assay [8], 102%; in assay [9], 98.2%; in assay [10], 106%; in [11] it was 129%; in assay [12], 104%. In addition, the growth in assay [13] was 97.8%; in assay [14], 87.5%; in assay [15], 96.7%; in [16] it was 112%; in assay [17], 101%.
As for `COc1ccc(C2C(C#N)=C(N)Oc3c2sc2ccc(C)cc32)cc1` (stereo not given), the growth was 25.7% in assay [1]; 36.5% in assay [2]; 56% in assay [3]; 51.4% in assay [4]; 63% in assay [5]; 41.2% in [6]. The growth in assay [7] is 39.8%; in [8] it was 3.28% (active); in assay [9] it was 23.6%; in [10], 32.7%; in assay [11] it was 26.8%; in assay [12], -26.4% (active). The growth was 13.9% in assay [13]; 19.2% in assay [14]; 22.1% in assay [15]; 53.2% in assay [16]; 24.2% in assay [17].
For `O=C(NCCCCCCNC(=O)c1c2c(nc3ccccc13)-c1cccnc1SC2)c1c2c(nc3ccccc13)-c1cccnc1SC2`, the growth was 89.7% in assay [1]; 58.9% in assay [2]; 78.2% in assay [3]; 57.9% in assay [4]; 79.6% in [5]; 85.7% in assay [6]. The growth in assay [7] is 43.7%; in [8], 83.2%; in assay [9], 77.2%; in [10], 79.7%; in assay [12], 56.8%; in [13] it was 39.2%. The growth in assay [14] is 76.1%; in assay [15], 66.3%; in [16] it was 44.6%; in assay [17] it was 74.7%.
Regarding `CC(=O)c1sc(Nc2cccc(Nc3nc(C)c(C)s3)c2)nc1C`, the growth in [1] was 38.5%; in assay [2], 67.9%; in assay [3] it was 43.4%; in [4], 83.5%; in assay [5] it was 51.5%; in assay [6], 25.8%. The growth in [7] was 26.4%; in assay [8], 52.7%; in assay [9], 55.6%; in assay [11], 46.2%; in assay [12], 59.1%; in assay [13] it was 62.5%. In addition, the growth in assay [14] was 61.7%; in [15] it was 44.2%; in assay [16], 80.1%; in assay [17] it was 60.2%.

For the origin of these results see PubChem BioAssay (NCI).
